Some targets named below: dAsCas12a S542R (Acidaminococcus sp., UniProt U2UMQ6 1-1307, S542R;D908A;E993A;D1235A); d-enCas12a (Acidaminococcus sp., UniProt U2UMQ6 1-1307, E174R;S542R;K548R;D908A;E993A;D1235A); d-enCas12a-Ultra (Acidaminococcus sp., UniProt U2UMQ6 1-1307, E174R;S542R;K548R;M537R;F870L;D908A;E993A;D1235A).
Test in all cases: Spec-seq (native PAGE EMSA with sequencing of bound and unbound); 25 mM Tris-HCl pH 7.4, 150 mM KCl, 5 mM MgCl2, 10% glycerol, 1 mM DTT, 40 ng/uL salmon sperm DNA; 400 nM Cas12a, 480 nM crRNA, 50 nM library, 37 C 1 h; native PAGE at room temperature; high values mean tight binding
Holding throughout (conditions): protein: recombinant
A general note: In EMSA bound probe runs differently from free probe, usually more slowly.
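Also: relative affinity from the bound to unbound sequence frequency ratio in Spec-seq.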

B1: GACG (dsDNA)
DNA 1: GCTATCTAGTGCTCAGTACGCACTGGACGAGGAAACTTCTGGCAGGACCAGGTCATGAGATCGGAAGAGCACACGTCTGAACTCCAGTCA
DNA 2: TGACTGGAGTTCAGACGTGTGCTCTTCCGATCTCATGACCTGGTCCTGCCAGAAGTTTCCTCGTCCAGTGCGTACTGAGCACTAGATAGC
RNA: AAUUUCUACUCUUGUAGAUAGGAAACUUCUGGCAGGACC
Consider B1, for which the binding signal with dAsCas12a S542R is -8.56 lnKA; with d-enCas12a it was -5.57 lnKA; in the experiment with d-enCas12a-Ultra, -2.93 lnKA.

B2: GGAA (dsDNA)
DNA 1: GCTATCTAGTGCTCAGTACGCACTGGGAAAGGAAACTTCTGGCAGGACCAGGTCATGAGATCGGAAGAGCACACGTCTGAACTCCAGTCA
DNA 2: TGACTGGAGTTCAGACGTGTGCTCTTCCGATCTCATGACCTGGTCCTGCCAGAAGTTTCCTTTCCCAGTGCGTACTGAGCACTAGATAGC
RNA: AAUUUCUACUCUUGUAGAUAGGAAACUUCUGGCAGGACC
For B2, the values for the binding signal with dAsCas12a S542R, in the experiment with d-enCas12a and with d-enCas12a-Ultra were -8.88 lnKA, -5.71 lnKA and -3.48 lnKA, respectively.

B3: GCAA (dsDNA)
DNA 1: GCTATCTAGTGCTCAGTACGCACTGGCAAAGGAAACTTCTGGCAGGACCAGGTCATGAGATCGGAAGAGCACACGTCTGAACTCCAGTCA
DNA 2: TGACTGGAGTTCAGACGTGTGCTCTTCCGATCTCATGACCTGGTCCTGCCAGAAGTTTCCTTTGCCAGTGCGTACTGAGCACTAGATAGC
RNA: AAUUUCUACUCUUGUAGAUAGGAAACUUCUGGCAGGACC
As to B3, the binding signal with dAsCas12a S542R is -8.78 lnKA; in the experiment with d-enCas12a, -5.83 lnKA; with d-enCas12a-Ultra it was -3.42 lnKA.

B4: GCAG (dsDNA)
DNA 1: GCTATCTAGTGCTCAGTACGCACTGGCAGAGGAAACTTCTGGCAGGACCAGGTCATGAGATCGGAAGAGCACACGTCTGAACTCCAGTCA
DNA 2: TGACTGGAGTTCAGACGTGTGCTCTTCCGATCTCATGACCTGGTCCTGCCAGAAGTTTCCTCTGCCAGTGCGTACTGAGCACTAGATAGC
RNA: AAUUUCUACUCUUGUAGAUAGGAAACUUCUGGCAGGACC
For B4, the binding signal with dAsCas12a S542R is -8.35 lnKA; with d-enCas12a, -6.02 lnKA; in the experiment with d-enCas12a-Ultra, -3.32 lnKA.

B5: GAGT (dsDNA)
DNA 1: GCTATCTAGTGCTCAGTACGCACTGGAGTAGGAAACTTCTGGCAGGACCAGGTCATGAGATCGGAAGAGCACACGTCTGAACTCCAGTCA
DNA 2: TGACTGGAGTTCAGACGTGTGCTCTTCCGATCTCATGACCTGGTCCTGCCAGAAGTTTCCTACTCCAGTGCGTACTGAGCACTAGATAGC
RNA: AAUUUCUACUCUUGUAGAUAGGAAACUUCUGGCAGGACC
As for B5, the binding signal was -8.58 lnKA in the experiment with dAsCas12a S542R, -5.78 lnKA in the experiment with d-enCas12a and -3.48 lnKA with d-enCas12a-Ultra.

B6: GAGC (dsDNA)
DNA 1: GCTATCTAGTGCTCAGTACGCACTGGAGCAGGAAACTTCTGGCAGGACCAGGTCATGAGATCGGAAGAGCACACGTCTGAACTCCAGTCA
DNA 2: TGACTGGAGTTCAGACGTGTGCTCTTCCGATCTCATGACCTGGTCCTGCCAGAAGTTTCCTGCTCCAGTGCGTACTGAGCACTAGATAGC
RNA: AAUUUCUACUCUUGUAGAUAGGAAACUUCUGGCAGGACC
Turning to B6, the binding signal was -8.89 lnKA with dAsCas12a S542R, -5.66 lnKA in the experiment with d-enCas12a and -3.45 lnKA with d-enCas12a-Ultra.

B7: GACT (dsDNA)
DNA 1: GCTATCTAGTGCTCAGTACGCACTGGACTAGGAAACTTCTGGCAGGACCAGGTCATGAGATCGGAAGAGCACACGTCTGAACTCCAGTCA
DNA 2: TGACTGGAGTTCAGACGTGTGCTCTTCCGATCTCATGACCTGGTCCTGCCAGAAGTTTCCTAGTCCAGTGCGTACTGAGCACTAGATAGC
RNA: AAUUUCUACUCUUGUAGAUAGGAAACUUCUGGCAGGACC
Turning to B7, the binding signal with dAsCas12a S542R is -8.65 lnKA; with d-enCas12a, -5.63 lnKA; with d-enCas12a-Ultra it was -3.01 lnKA.

B8: GCCC (dsDNA)
DNA 1: GCTATCTAGTGCTCAGTACGCACTGGCCCAGGAAACTTCTGGCAGGACCAGGTCATGAGATCGGAAGAGCACACGTCTGAACTCCAGTCA
DNA 2: TGACTGGAGTTCAGACGTGTGCTCTTCCGATCTCATGACCTGGTCCTGCCAGAAGTTTCCTGGGCCAGTGCGTACTGAGCACTAGATAGC
RNA: AAUUUCUACUCUUGUAGAUAGGAAACUUCUGGCAGGACC
With B8, the binding signal in the experiment with dAsCas12a S542R is -5 lnKA; with d-enCas12a it was -2.96 lnKA; with d-enCas12a-Ultra it was -0.56 lnKA.

B9: GGAC (dsDNA)
DNA 1: GCTATCTAGTGCTCAGTACGCACTGGGACAGGAAACTTCTGGCAGGACCAGGTCATGAGATCGGAAGAGCACACGTCTGAACTCCAGTCA
DNA 2: TGACTGGAGTTCAGACGTGTGCTCTTCCGATCTCATGACCTGGTCCTGCCAGAAGTTTCCTGTCCCAGTGCGTACTGAGCACTAGATAGC
RNA: AAUUUCUACUCUUGUAGAUAGGAAACUUCUGGCAGGACC
As for B9, the figures for the binding signal in the experiment with dAsCas12a S542R, in the experiment with d-enCas12a and with d-enCas12a-Ultra were -8.47 lnKA, -5.75 lnKA and -3.35 lnKA, respectively.

B10: GGAT (dsDNA)
DNA 1: GCTATCTAGTGCTCAGTACGCACTGGGATAGGAAACTTCTGGCAGGACCAGGTCATGAGATCGGAAGAGCACACGTCTGAACTCCAGTCA
DNA 2: TGACTGGAGTTCAGACGTGTGCTCTTCCGATCTCATGACCTGGTCCTGCCAGAAGTTTCCTATCCCAGTGCGTACTGAGCACTAGATAGC
RNA: AAUUUCUACUCUUGUAGAUAGGAAACUUCUGGCAGGACC
Turning to B10, the figures for the binding signal with dAsCas12a S542R, with d-enCas12a and in the experiment with d-enCas12a-Ultra were -8.54 lnKA, -5.99 lnKA and -3.45 lnKA, respectively.

B11: GAGG (dsDNA)
DNA 1: GCTATCTAGTGCTCAGTACGCACTGGAGGAGGAAACTTCTGGCAGGACCAGGTCATGAGATCGGAAGAGCACACGTCTGAACTCCAGTCA
DNA 2: TGACTGGAGTTCAGACGTGTGCTCTTCCGATCTCATGACCTGGTCCTGCCAGAAGTTTCCTCCTCCAGTGCGTACTGAGCACTAGATAGC
RNA: AAUUUCUACUCUUGUAGAUAGGAAACUUCUGGCAGGACC
B11: the binding signal with dAsCas12a S542R was -8.75 lnKA; in the experiment with d-enCas12a it was -5.9 lnKA; with d-enCas12a-Ultra, -3.51 lnKA.

B12: GCAC (dsDNA)
DNA 1: GCTATCTAGTGCTCAGTACGCACTGGCACAGGAAACTTCTGGCAGGACCAGGTCATGAGATCGGAAGAGCACACGTCTGAACTCCAGTCA
DNA 2: TGACTGGAGTTCAGACGTGTGCTCTTCCGATCTCATGACCTGGTCCTGCCAGAAGTTTCCTGTGCCAGTGCGTACTGAGCACTAGATAGC
RNA: AAUUUCUACUCUUGUAGAUAGGAAACUUCUGGCAGGACC
With B12, the binding signal with dAsCas12a S542R is -8.62 lnKA; with d-enCas12a, -5.82 lnKA; with d-enCas12a-Ultra it was -3.32 lnKA.

B13: GCCG (dsDNA)
DNA 1: GCTATCTAGTGCTCAGTACGCACTGGCCGAGGAAACTTCTGGCAGGACCAGGTCATGAGATCGGAAGAGCACACGTCTGAACTCCAGTCA
DNA 2: TGACTGGAGTTCAGACGTGTGCTCTTCCGATCTCATGACCTGGTCCTGCCAGAAGTTTCCTCGGCCAGTGCGTACTGAGCACTAGATAGC
RNA: AAUUUCUACUCUUGUAGAUAGGAAACUUCUGGCAGGACC
For B13, the values for the binding signal in the experiment with dAsCas12a S542R, with d-enCas12a and with d-enCas12a-Ultra were -6.59 lnKA, -5.48 lnKA and -1.86 lnKA, respectively.

B14: GCCT (dsDNA)
DNA 1: GCTATCTAGTGCTCAGTACGCACTGGCCTAGGAAACTTCTGGCAGGACCAGGTCATGAGATCGGAAGAGCACACGTCTGAACTCCAGTCA
DNA 2: TGACTGGAGTTCAGACGTGTGCTCTTCCGATCTCATGACCTGGTCCTGCCAGAAGTTTCCTAGGCCAGTGCGTACTGAGCACTAGATAGC
RNA: AAUUUCUACUCUUGUAGAUAGGAAACUUCUGGCAGGACC
Consider B14, for which the results for the binding signal with dAsCas12a S542R, in the experiment with d-enCas12a and with d-enCas12a-Ultra were -7.86 lnKA, -5.97 lnKA and -2.67 lnKA, respectively.

B15: GCAT (dsDNA)
DNA 1: GCTATCTAGTGCTCAGTACGCACTGGCATAGGAAACTTCTGGCAGGACCAGGTCATGAGATCGGAAGAGCACACGTCTGAACTCCAGTCA
DNA 2: TGACTGGAGTTCAGACGTGTGCTCTTCCGATCTCATGACCTGGTCCTGCCAGAAGTTTCCTATGCCAGTGCGTACTGAGCACTAGATAGC
RNA: AAUUUCUACUCUUGUAGAUAGGAAACUUCUGGCAGGACC
Take B15: the binding signal with dAsCas12a S542R was -8.69 lnKA; in the experiment with d-enCas12a it was -5.86 lnKA; with d-enCas12a-Ultra, -3.45 lnKA.

B16: GGAG (dsDNA)
DNA 1: GCTATCTAGTGCTCAGTACGCACTGGGAGAGGAAACTTCTGGCAGGACCAGGTCATGAGATCGGAAGAGCACACGTCTGAACTCCAGTCA
DNA 2: TGACTGGAGTTCAGACGTGTGCTCTTCCGATCTCATGACCTGGTCCTGCCAGAAGTTTCCTCTCCCAGTGCGTACTGAGCACTAGATAGC
RNA: AAUUUCUACUCUUGUAGAUAGGAAACUUCUGGCAGGACC
On to B16, for which the binding signal in the experiment with dAsCas12a S542R was -8.39 lnKA; in the experiment with d-enCas12a, -5.85 lnKA; in the experiment with d-enCas12a-Ultra it was -3.43 lnKA.

B17: GCGT (dsDNA)
DNA 1: GCTATCTAGTGCTCAGTACGCACTGGCGTAGGAAACTTCTGGCAGGACCAGGTCATGAGATCGGAAGAGCACACGTCTGAACTCCAGTCA
DNA 2: TGACTGGAGTTCAGACGTGTGCTCTTCCGATCTCATGACCTGGTCCTGCCAGAAGTTTCCTACGCCAGTGCGTACTGAGCACTAGATAGC
RNA: AAUUUCUACUCUUGUAGAUAGGAAACUUCUGGCAGGACC
In the case of B17, the binding signal with dAsCas12a S542R is -8.52 lnKA; with d-enCas12a, -5.91 lnKA; in the experiment with d-enCas12a-Ultra it was -3.51 lnKA.

These data come from article PMC8222333, “AsCas12a ultra nuclease facilitates the rapid generation of therapeutic cell medicines”.
